Data taken from PubChem BioAssay (NCATS).
Records with an inconclusive call do not appear. Calls of active or inactive are those of the source. Unless noted, the call rests on the fitted dose curve; in most records, active means well fitted curve in the direction sought with a large enough effect; inconclusive means small, poorly fitted or top-dose-only effect, or another doubt; inactive means no such curve, though single readings can be large; an effect the other way counts as inactive or inconclusive.

Key:
[1] = target: Beta-2 adrenergic receptor (Homo sapiens) (UniProt P07550); assay: qHTS validation assay of beta-arrestin-biased ligands of beta2-adrenergic receptor (AID 485366); further: 0% is about no effect
Beta-2 adrenergic receptor (Homo sapiens), sequence (P07550 whole entry, looked up): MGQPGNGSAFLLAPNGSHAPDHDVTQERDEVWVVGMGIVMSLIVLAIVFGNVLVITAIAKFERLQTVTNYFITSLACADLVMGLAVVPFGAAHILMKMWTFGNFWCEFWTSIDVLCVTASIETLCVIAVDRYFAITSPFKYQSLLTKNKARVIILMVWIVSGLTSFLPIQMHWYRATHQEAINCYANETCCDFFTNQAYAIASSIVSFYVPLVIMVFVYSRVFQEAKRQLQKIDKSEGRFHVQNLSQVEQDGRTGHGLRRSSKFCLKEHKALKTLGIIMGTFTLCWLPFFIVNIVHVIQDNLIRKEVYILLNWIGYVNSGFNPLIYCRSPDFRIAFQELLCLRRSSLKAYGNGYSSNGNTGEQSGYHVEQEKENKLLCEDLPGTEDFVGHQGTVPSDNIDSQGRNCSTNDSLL
Procedure, shortened: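 qHTS, Tango cells, 1500 cells/well, DMEM + 1% FBS. Cpd 18 hr at 37 degrees C. Luciferin/ATP/CoA detection mix, 15 min RT, luminescence read. %Activity from corrected signal; CRC fit, curve class.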

[2] = target: Thioredoxin reductase 1, cytoplasmic (Rattus norvegicus) (UniProt O89049); assay: qHTS Assay for Substrates of Mammalian Selenoprotein Thioredoxin Reductase 1 (TrxR1) (AID 488772);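 further: series mostly up to about 57 µM; 0% is about no effect; a drop in NADPH fluorescence below the no-compound background marks a TrxR1 substrate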
Thioredoxin reductase 1, cytoplasmic (Rattus norvegicus), sequence (O89049 whole entry, looked up): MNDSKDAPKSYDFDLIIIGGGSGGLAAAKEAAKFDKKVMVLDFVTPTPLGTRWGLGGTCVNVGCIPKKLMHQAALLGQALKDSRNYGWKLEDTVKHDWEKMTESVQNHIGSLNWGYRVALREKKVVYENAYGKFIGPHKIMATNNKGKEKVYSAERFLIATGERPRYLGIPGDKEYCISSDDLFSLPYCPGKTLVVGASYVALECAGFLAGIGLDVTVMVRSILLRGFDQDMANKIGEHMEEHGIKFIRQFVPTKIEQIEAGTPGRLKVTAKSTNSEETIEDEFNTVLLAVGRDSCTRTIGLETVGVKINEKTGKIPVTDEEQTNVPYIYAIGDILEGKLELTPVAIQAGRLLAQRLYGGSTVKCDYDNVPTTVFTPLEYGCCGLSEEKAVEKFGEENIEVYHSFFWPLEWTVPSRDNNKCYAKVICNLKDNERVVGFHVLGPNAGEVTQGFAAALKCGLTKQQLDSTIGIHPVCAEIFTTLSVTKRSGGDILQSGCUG
Procedure, shortened: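 In this dual-purpose format, potential substrates are identified from the first fluorescence read after selenite addition, not from the 8-minute delta. Rat enzyme is preincubated with NADPH and then with compound at ~22 deg C.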

[3] = target: Thioredoxin reductase 1, cytoplasmic (Rattus norvegicus) (UniProt O89049); assay: qHTS Assay for Inhibitors of Mammalian Selenoprotein Thioredoxin Reductase 1 (TrxR1) (AID 488773); conditions: Potency: inhibition; further: nearly all actives have a fitted effect of over 40% in size; further: potency means the concentration at half of the fitted maximal effect
Procedure, shortened: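 Inhibition is scored from the loss of NADPH fluorescence between first and last reads of an 8-min kinetic run. Selenite (400 uM) was the substrate, added after 15 min compound preincubation at room temperature.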

[4] = target: Flap endonuclease 1 (Homo sapiens) (UniProt P39748); assay: qHTS Validation Assay for the Inhibitors of Human Flap endonuclease 1 (FEN1) (AID 488816); further: on the % scale 0 is the no-effect control and ±100 the full control effect
Flap endonuclease 1 (Homo sapiens), sequence (P39748 whole entry, looked up): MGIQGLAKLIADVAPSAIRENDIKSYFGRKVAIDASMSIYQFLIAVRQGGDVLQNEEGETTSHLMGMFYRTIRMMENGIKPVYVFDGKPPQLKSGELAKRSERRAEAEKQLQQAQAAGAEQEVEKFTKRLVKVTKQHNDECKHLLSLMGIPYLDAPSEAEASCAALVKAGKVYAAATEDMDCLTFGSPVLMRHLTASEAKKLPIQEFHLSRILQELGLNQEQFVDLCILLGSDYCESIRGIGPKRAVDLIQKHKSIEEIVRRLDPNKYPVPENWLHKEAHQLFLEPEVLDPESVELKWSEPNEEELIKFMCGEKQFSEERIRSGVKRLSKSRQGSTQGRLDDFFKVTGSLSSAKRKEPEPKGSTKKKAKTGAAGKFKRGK
Procedure, shortened: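 Enzyme reagent 10 nM; cpds pinned; 15 min RT preinc.; substrate 50 nM final; reads t=0 and 15 min; no-enzyme buffer wells as neg. control; normalized data, 4-parameter Hill fit.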

[5] = target: M-phase phosphoprotein 8 (Homo sapiens) (UniProt Q99549); assay: qHTS Validation Assay for Inhibitors for MPP8 Chromodomain Interactions with Methylated Histone Tails (AID 488949); further: nearly all actives have a fitted effect of over 55% in size; further: potency means the concentration at half of the fitted maximal effect
Procedure, shortened: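 50 nM MPP8 + 50 nM b-H3K9me3 peptide, PBS pH 7.4/0.01% Tween-20, 30 min RT; + cpd 30 min RT; + AlphaScreen donor/Ni-chelate acceptor beads 10 ug/mL final, 30 min dark; luminescence read.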

[6] = target: Methanococcus maripaludis chaperonin (MmCpn) (UniProt Q6LX38); assay: High-Throughput Screening for Modulators of Cytosolic Chaperonin Activity: MmCpn Primary Screen (AID 488978);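 further: 50 nM MmCpn enzyme hydrolysing 30 µM ATP at 37 °C; 0% is about no effect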
Methanococcus maripaludis chaperonin (MmCpn), sequence (Q6LX38 1-543): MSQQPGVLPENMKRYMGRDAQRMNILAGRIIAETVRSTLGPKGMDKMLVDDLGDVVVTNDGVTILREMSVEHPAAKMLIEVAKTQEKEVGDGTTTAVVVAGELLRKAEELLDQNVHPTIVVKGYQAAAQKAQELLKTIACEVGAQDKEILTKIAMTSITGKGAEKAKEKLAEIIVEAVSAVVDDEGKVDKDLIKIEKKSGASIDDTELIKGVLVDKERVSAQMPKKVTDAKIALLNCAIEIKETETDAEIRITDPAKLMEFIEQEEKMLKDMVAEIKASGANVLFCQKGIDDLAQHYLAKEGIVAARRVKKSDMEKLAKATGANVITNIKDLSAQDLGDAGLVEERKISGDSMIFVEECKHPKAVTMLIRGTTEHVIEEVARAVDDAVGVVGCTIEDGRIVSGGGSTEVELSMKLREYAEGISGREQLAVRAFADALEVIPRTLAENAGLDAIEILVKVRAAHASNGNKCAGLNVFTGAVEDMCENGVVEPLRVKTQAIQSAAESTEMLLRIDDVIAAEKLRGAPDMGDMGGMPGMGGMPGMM
Procedure, shortened: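 Steps: chaperonin 50 nM final; add compound, 5 min RT; start with ATP, 30 uM final; hold 10 min at 37C; add ADP Transcreener HTRF reagent, 5 min; read ex 320, em 590 and 665 nm.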

[7] = target: Transient receptor potential cation channel subfamily V member 1 (Homo sapiens) (UniProt Q8NER1); assay: HTS Assay for Compounds that Act as Enhancers of the Vanilloid Receptor 1 (AID 488979); further: 0% is about no effect
Transient receptor potential cation channel subfamily V member 1 (Homo sapiens), sequence (Q8NER1 whole entry, looked up): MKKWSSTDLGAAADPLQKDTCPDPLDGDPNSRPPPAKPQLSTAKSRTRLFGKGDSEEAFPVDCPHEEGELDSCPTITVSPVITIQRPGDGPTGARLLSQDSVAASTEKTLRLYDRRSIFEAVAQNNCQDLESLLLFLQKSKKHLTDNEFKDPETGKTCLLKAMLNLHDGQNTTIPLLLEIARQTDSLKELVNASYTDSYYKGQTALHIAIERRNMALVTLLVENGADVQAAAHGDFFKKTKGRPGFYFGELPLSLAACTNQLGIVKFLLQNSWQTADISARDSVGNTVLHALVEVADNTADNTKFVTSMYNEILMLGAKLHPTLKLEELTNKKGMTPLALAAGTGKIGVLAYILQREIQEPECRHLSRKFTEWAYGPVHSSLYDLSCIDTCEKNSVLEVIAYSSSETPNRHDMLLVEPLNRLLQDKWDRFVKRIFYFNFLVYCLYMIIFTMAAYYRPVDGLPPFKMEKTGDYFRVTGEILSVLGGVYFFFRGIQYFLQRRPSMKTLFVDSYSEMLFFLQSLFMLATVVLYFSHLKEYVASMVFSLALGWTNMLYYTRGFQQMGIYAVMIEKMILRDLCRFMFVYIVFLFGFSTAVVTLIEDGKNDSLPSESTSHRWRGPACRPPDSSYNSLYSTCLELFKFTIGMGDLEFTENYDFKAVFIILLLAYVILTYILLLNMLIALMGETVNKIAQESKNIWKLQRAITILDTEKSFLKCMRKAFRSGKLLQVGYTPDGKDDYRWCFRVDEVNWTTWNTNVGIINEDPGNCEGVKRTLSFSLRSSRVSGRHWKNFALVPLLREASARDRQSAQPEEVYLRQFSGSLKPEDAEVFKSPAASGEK
Procedure, shortened: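 TRPV1 cells loaded with Fluo-8 calcium dye; compound added and Ca2+ signal (ex 480/em 520 nm) followed 3 min, then capsaicin at EC20 added and read 2 more min to detect enhancement.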

[8] = target: Thyrotropin receptor (Homo sapiens) (UniProt P16473); assay: qHTS Assay for Antagonists of the Thyroid Stimulating Hormone Receptor (AID 488980); further: series mostly up to about 58 µM; 0% is about no effect
Procedure, shortened: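 Readout is cAMP by HTRF competition between cellular cAMP and cAMP-d2 for a cryptate-labelled antibody. Antagonism was assessed in TSHR-transfected HEK293 cells stimulated with 4 nM TSH (EC80, final) in the presence of RO 20-1724.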

[9] = target: D(1A) dopamine receptor (Homo sapiens) (UniProt P21728); assay: HTS Assay for Allosteric Agonists of the Human D1 Dopamine Receptor: Primary Screen for Potentiators (AID 488982); further: potency means the concentration at half of the fitted maximal effect
Procedure, shortened: (§1)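 Tetracycline-induced HEK293 Trex D1 cells with forced coupling to calcium, loaded with no-wash calcium dye; kinetic fluorescence read 180 s after compound addition for agonism, then a further 180 s after an EC20 dopamine challenge for potentiation.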

[10] = target: D(1A) dopamine receptor (Homo sapiens) (UniProt P21728); assay: HTS Assay for Allosteric Agonists of the Human D1 Dopamine Receptor: Primary Screen for Antagonists (AID 488983);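 further: calcium flux response to an EC80 dopamine challenge measured with no-wash dye; nearly all actives have a fitted effect of over 65% in size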; further: potency means the concentration at half of the fitted maximal effect
Procedure, shortened: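 Calcium-flux read-out in inducible HEK293 T-REx cells expressing D1, dye-loaded 30–90 min at room temperature. Kinetic reads: 180 s after compound (agonist phase), then 180 s after an EC80 dopamine challenge.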

[11] = Validation screen for small molecules that induce genotoxicity in human embryonic kidney (HEK293T) cells expressing luciferase-tagged ELG1 (AID 493106); further: potency means the concentration at half of the fitted maximal effect
Procedure, shortened: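 ELG1-luciferase reporter readout (ONE-Glo, 30 min, room temperature) after 16 hr compound treatment at 37 °C of HEK293T cells at 2,000 per well. Rising luminescence flags genotoxic stress.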

[12] = target: Thyrotropin-releasing hormone receptor (Homo sapiens) (UniProt P34981); assay: qHTS for Small Molecule Agonists and Allosteric Enhancers of Human TRH Receptor: Validation Screen for Agonists (AID 493127;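 active means calcium activation more than 3 SD above the typical response in the agonist read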;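 further: intracellular calcium rise by fluo-8 fluorescence before TRH EC20 addition; 0% is about no effect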); conditions: TRH receptor agonist cell assay; at 2 µM; stronger effect = higher value
Thyrotropin-releasing hormone receptor (Homo sapiens), sequence (P34981 whole entry, looked up): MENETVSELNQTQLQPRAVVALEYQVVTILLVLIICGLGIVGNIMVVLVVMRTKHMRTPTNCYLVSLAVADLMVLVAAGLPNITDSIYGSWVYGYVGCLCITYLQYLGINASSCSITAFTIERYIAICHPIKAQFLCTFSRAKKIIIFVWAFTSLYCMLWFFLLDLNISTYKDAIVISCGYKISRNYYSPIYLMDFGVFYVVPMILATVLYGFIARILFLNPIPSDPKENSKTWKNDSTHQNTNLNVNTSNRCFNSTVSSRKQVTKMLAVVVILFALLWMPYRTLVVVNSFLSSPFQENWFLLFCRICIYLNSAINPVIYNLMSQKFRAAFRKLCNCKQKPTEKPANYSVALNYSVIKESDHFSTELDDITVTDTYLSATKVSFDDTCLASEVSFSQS
Procedure, shortened: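 Compound-evoked intracellular calcium release in fluo-8-loaded TRHR cells, read kinetically on FDSS (Ex 480/Em 530, 1 s/cycle) after 23 nL pintool transfer. Agonist phase preceded 10 nM TRH EC20 addition.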

[13] = target: Chromobox protein homolog 1 (Homo sapiens) (UniProt P83916); assay: qHTS Validation Assay for Inhibitors of HP1-beta Chromodomain Interactions with Methylated Histone Tails (AID 488953); further: nearly all actives have a fitted effect of over 50% in size; further: potency means the concentration at half of the fitted maximal effect
Procedure, shortened: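 AlphaScreen proximity signal from streptavidin donor and nickel chelate acceptor beads (final 10 ug/mL) after 30 min dark incubation. Compounds had 30 min at room temperature with preformed complex of 50 nM HP1-beta and 50 nM b-H3(1-18)K9me3 in PBS pH 7.4 with 0.01% Tween-20.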

[14] = target: ATPase family AAA domain-containing protein 5 (Homo sapiens) (UniProt Q96QE3); assay: Validation screen for small molecules that inhibit ELG1-dependent DNA repair in human embryonic kidney (HEK293T) cells expressing luciferase-tagged ELG1 (AID 493107);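 further: series mostly up to about 46 µM; on the % scale 0 is the no-effect control and ±100 the full control effect; inhibitors lower the ELG1-luciferase luminescence signal; nearly all actives have a fitted effect of over 70% in size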
ATPase family AAA domain-containing protein 5 (Homo sapiens), sequence (Q96QE3 whole entry, looked up, the tested form may be a part): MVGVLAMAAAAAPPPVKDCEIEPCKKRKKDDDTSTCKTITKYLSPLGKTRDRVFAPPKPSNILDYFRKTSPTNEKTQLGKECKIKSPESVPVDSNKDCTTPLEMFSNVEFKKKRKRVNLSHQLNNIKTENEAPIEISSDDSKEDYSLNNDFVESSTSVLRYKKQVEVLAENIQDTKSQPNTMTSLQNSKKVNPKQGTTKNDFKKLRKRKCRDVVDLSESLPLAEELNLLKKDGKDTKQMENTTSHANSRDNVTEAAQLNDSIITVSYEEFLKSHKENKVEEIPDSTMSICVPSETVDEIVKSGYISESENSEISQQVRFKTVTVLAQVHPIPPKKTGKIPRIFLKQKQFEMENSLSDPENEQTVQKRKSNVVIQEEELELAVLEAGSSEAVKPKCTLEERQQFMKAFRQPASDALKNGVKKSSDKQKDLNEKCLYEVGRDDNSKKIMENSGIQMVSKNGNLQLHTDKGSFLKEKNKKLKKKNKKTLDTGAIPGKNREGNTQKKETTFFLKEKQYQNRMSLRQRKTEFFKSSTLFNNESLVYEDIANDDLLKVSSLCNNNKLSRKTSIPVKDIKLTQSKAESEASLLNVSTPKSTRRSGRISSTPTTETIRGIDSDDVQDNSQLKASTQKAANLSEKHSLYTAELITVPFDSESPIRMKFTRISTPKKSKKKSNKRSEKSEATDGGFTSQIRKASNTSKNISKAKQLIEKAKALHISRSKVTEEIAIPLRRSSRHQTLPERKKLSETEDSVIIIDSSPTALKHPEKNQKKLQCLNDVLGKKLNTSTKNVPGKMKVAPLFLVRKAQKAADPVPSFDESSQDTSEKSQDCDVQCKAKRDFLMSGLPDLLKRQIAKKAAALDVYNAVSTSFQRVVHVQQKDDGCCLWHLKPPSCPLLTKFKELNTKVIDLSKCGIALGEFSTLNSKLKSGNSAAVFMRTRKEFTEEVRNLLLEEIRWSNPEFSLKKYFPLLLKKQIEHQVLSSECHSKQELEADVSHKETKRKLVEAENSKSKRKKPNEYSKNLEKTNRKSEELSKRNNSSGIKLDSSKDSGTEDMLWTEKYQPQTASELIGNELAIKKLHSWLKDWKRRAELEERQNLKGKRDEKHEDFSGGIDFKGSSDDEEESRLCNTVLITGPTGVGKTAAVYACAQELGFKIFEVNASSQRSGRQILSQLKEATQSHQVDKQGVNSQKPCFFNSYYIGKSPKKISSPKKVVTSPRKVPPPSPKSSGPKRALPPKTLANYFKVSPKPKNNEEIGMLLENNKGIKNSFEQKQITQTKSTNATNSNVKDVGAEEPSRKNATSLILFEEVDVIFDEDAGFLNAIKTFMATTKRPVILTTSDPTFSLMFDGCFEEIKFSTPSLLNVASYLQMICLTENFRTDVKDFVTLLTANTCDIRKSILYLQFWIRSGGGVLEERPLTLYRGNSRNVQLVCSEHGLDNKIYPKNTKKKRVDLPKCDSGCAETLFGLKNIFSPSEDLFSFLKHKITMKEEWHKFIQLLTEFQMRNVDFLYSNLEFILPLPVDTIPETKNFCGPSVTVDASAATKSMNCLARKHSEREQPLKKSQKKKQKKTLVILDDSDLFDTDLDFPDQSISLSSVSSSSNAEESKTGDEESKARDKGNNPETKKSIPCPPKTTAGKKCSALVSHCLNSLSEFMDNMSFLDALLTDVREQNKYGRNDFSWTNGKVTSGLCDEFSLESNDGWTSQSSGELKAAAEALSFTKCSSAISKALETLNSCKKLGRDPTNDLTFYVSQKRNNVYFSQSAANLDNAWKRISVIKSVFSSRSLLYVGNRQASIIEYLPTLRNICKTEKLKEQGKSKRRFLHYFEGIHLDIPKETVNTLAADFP
Procedure, shortened: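 Luciferase read-out, ONE-Glo, 30 min at room temperature, follows 16 h co-exposure at 37 C of compound and the DNA-damaging agent 5-fluorouridine. Cells: HEK293T with ELG1-luciferase fusion, 2,000 per well, DMSO as vehicle.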

[15] = target: D(1A) dopamine receptor (Homo sapiens) (UniProt P21728); assay: HTS Assay for Allosteric Agonists of the Human D1 Dopamine Receptor: Primary Screen for Agonists (AID 488981); further: 0% is about no effect
Procedure, shortened: as §1

[16] = target: ATP-dependent 6-phosphofructokinase (Trypanosoma brucei brucei) (UniProt O15648); assay: qHTS Assay to Find Inhibitors of T. brucei phosphofructokinase: hit validation (AID 492961); further: series mostly up to about 51 µM; on the % scale 0 is the no-effect control and ±100 the full control effect
Procedure, shortened: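 Luminescence from ADP-Glo reports ADP generated as T. brucei PFK (1.25 nM) phosphorylates 0.5 mM fructose-6-phosphate using 0.1 mM ATP. Reactions ran 45 min at room temperature, pH 8.0.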

[17] = target: ATP-dependent 6-phosphofructokinase (Trypanosoma brucei brucei) (UniProt O15648); assay: qHTS Validation Assay to Find Inhibitors of T. brucei phosphofructokinase (AID 485368)
Procedure, shortened: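 Luminescent ADP detection measures PFK turnover of fructose-6-phosphate (0.5 mM) with ATP (0.1 mM) at pH 8.0. Reaction runs 45 min at room temperature with 1.25 nM enzyme; inhibitors tested as titrations up to 57 uM.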

[18] = Quantitative high throughput screen for delayed death inhibitors of the malarial parasite plastid, 96 hour incubation (AID 488745); further: series mostly up to about 29 µM; on the % scale 0 is the no-effect control and ±100 the full control effect; nearly all actives have a fitted effect of over 70% in size
Procedure, shortened: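 Decreased firefly luciferase luminescence indicates inhibited growth of reporter-integrated P. falciparum after two generations (96 h, 37 C, 5% CO2). Infected erythrocytes at 0.1% parasitemia, 2% hematocrit, in Albumax-supplemented RPMI 1640.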

[19] = Quantitative high throughput screen for delayed death inhibitors of the malarial parasite plastid, 48 hour incubation (AID 488752); further: on the % scale 0 is the no-effect control and ±100 the full control effect; nearly all actives have a fitted effect of over 65% in size
Procedure, shortened: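 One-generation (48 h) growth assay: a decrease in luciferase signal from an integrated reporter in P. falciparum-infected red cells (0.1% parasitemia, 2% hematocrit) after compound exposure at 37 C indicates parasite inhibition.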

Nc1ccc(-c2ccc3ccccc3n2)cc1
active: Potency [11] 2.59 µM
inactive: outcome [1] | outcome [2] | Potency [3] | Potency [4] | Potency [5] | outcome [6] | outcome [7] | outcome [8] | Potency [9] | Potency [10] | activation [12] 4%

NCC(O)C1CCCCCCC1 (configuration not stated)
inactive: outcome [1] | outcome [2] | Potency [3] | Potency [4] | Potency [5] | Potency [13] | outcome [6] | outcome [7] | outcome [8] | Potency [9] | Potency [10] | Potency [11] | Potency [14] | activation [12] 1%

CCCCCCC(=O)OC1CC(C)(C)NC(C)(C)C1
inactive: outcome [1] | outcome [2] | Potency [4] | Potency [13] | outcome [6] | Potency [15] | Potency [9] | Potency [10] | Potency [11]

CSc1nc(N)c2ncn([C@@H]3O[C@H](COP(=O)(O)OP(=O)(O)O)C(O)[C@H]3O)c2n1 (some centres not stated)
active: Potency [9] 0.0517 µM
inactive: outcome [1] | outcome [2] | Potency [3] | Potency [4] | Potency [5] | Potency [13] | outcome [6] | Potency [14]

CC(O)C(O)[C@H]1CNc2nc(N)[nH]c(=O)c2N1 (some centres not stated)
inactive: outcome [1] | outcome [2] | Potency [4] | Potency [5] | Potency [13] | outcome [6] | Potency [15] | Potency [9] | Potency [10] | outcome [16] | Potency [11] | Potency [14]

CCCCCCCCCCC(C)(C)C(=O)Nc1c(OC)cc(OC)cc1OC
inactive: outcome [1] | outcome [2] | Potency [3] | Potency [4] | Potency [5] | Potency [13] | outcome [6] | Potency [15] | Potency [9] | Potency [11] | Potency [14]

Oc1ccc(/C=C/c2ccc(/C=C/c3ccc(O)cc3)c(Br)c2)cc1
inactive: outcome [1] | outcome [2] | Potency [4] | Potency [5] | Potency [9] | Potency [10]

NC(=Nc1ccccc1)NC(=O)c1nc(Cl)c(N)nc1N
active: Potency [10] 12.6 µM
inactive: outcome [1] | outcome [2] | Potency [3] | Potency [4] | Potency [5] | Potency [13] | outcome [6] | outcome [7] | outcome [8] | Potency [15] | Potency [9] | activation [12] 0.312%

O=C1NC(=O)c2cc(Nc3ccccc3)c(Nc3ccccc3)cc21
active: Potency [5] 31.6 µM
inactive: outcome [1] | outcome [2] | Potency [3] | Potency [4] | outcome [6] | outcome [7] | Potency [15] | Potency [9] | Potency [10] | Potency [11]

S=C(S)N1CCCC1
inactive: outcome [1] | outcome [2] | Potency [3] | Potency [4] | outcome [6] | outcome [7] | outcome [8] | Potency [15] | Potency [9] | Potency [10] | Potency [14]

Nc1nc2c(cnn2CCc2ccccc2)c2nc(-c3ccco3)nn12
inactive: outcome [1] | outcome [2] | Potency [4] | Potency [5] | Potency [13] | outcome [6] | Potency [15] | Potency [9] | Potency [10] | Potency [14]

CCCCCCCCCC(=O)NC(CN1CCOCC1)[C@H](O)c1ccccc1 (some centres not stated)
inactive: outcome [1] | outcome [2] | Potency [4] | Potency [5] | Potency [13] | outcome [6] | outcome [8] | Potency [9] | Potency [10] | Potency [11] | Potency [14] | activation [12] 0.812%

OC[C@H]1O[C@H](n2cnc3c(N[C@H]4CCC[C@@H]4O)ncnc32)[C@H](O)[C@@H]1O
inactive: outcome [1] | outcome [2] | Potency [3] | Potency [4] | Potency [5] | Potency [13] | outcome [6] | Potency [15] | Potency [9] | Potency [10]

C[C@](Cc1ccc(O)c(O)c1)(NN)C(=O)O
active: Potency [3] 8.44 µM
inactive: outcome [1] | outcome [2] | Potency [5] | Potency [13] | outcome [6] | Potency [15] | Potency [10] | Potency [11] | Potency [14]

C[C@H](NC(=O)/C(C#N)=C/c1ccc(O)c(O)c1)c1ccccc1
inactive: outcome [1] | outcome [2] | Potency [4] | outcome [6] | outcome [7] | outcome [8] | Potency [15] | Potency [9] | Potency [11] | Potency [14] | activation [12] -3.19%
active: Potency [13] 31.6 µM

O=C(O)/C(=C/c1c(C(=O)O)[nH]c2cc(Cl)cc(Cl)c12)c1ccccc1
inactive: outcome [1] | outcome [2] | Potency [4] | Potency [5] | outcome [7] | outcome [8] | Potency [15] | Potency [9] | Potency [10] | Potency [11] | activation [12] 1.12%

CC(C)C[C@H](NC(=O)[C@H](O)[C@H](N)Cc1ccccc1)C(=O)O
inactive: Potency [17] | Potency [18] | Potency [19] | outcome [2] | Potency [3] | Potency [4] | Potency [5] | Potency [13] | outcome [6] | outcome [7] | outcome [8] | Potency [15] | Potency [9] | Potency [10] | Potency [11] | Potency [14]

NCCNS(=O)(=O)c1cccc2c(Cl)cccc12
inactive: outcome [1] | outcome [2] | Potency [3] | Potency [4] | Potency [5] | Potency [13] | outcome [6] | outcome [8] | Potency [9] | Potency [10] | Potency [11] | Potency [14] | activation [12] 2.62%
